# According to PubChem BioAssay AID504832 (National Center for Advancing Translational Sciences (NCATS), 2011):
# About 18,000 (5.8%) of roughly 310,000 compounds were called active. Inconclusive results (about 22%) are left out. The call rests on the fitted dose curve; in most records, active means well fitted inhibition curve with a large enough effect; inconclusive means small, poorly fitted or top-dose-only effect, or another doubt; inactive means no such curve, though single readings can be large or run the other way. Shown is part of a subset that was picked to be rich in actives.
# Assay: Primary qHTS for delayed death inhibitors of the malarial parasite plastid, 48 hour incubation
# Conditions: P. falciparum luciferase growth in erythrocytes; series mostly up to 28.7 µM; activity change, negative = inhibition: at the top concentration
# Method in brief: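 First compound was added to culture medium, then infected red cells at 0.1% parasitemia and 2% hematocrit (final). After incubation at 37 C under 5% CO2, luciferase detection reagent was dispensed and light output recorded.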
# On the % scale 0 is the no-effect control and ±100 the full control effect; potency means the concentration at half of the fitted maximal effect.
SMILES,"activity change, negative = inhibition",Potency
Cc1ccccc1-n1c(SCC(=O)Nc2cccc3ccccc23)nc(O)cc1=O,–,13.1 µM (active)
Cn1c(-c2ccc(F)cc2)cnc1SCC(=O)NCc1ccco1,-15.9% (inactive),–
CCN1C(=O)[C@H]2[C@@H](c3ccc(SC4CCCCC4)c(OC)c3)N[C@@](Cc3ccccc3)(C(=O)OC)[C@H]2C1=O,–,2.08 µM (active)
Cc1ccc(NC(=O)CN(C)C(=O)c2ccc(Br)o2)cc1,4.06% (inactive),–
CCN(CC)c1ccc(NC(=O)CN2CCN(c3ccccn3)CC2)cc1,-14.4% (inactive),–
Cc1onc(-c2ccccc2)c1C(=O)N1CCN(S(=O)(=O)c2ccccc2C(F)(F)F)CC1,-3.79% (inactive),–
NS(=O)(=O)c1cccc(NC(=O)CN2CCCc3ccccc32)c1,-0.755% (inactive),–
CC1CCCC(C)N1C(=O)COC(=O)COc1ccccc1C#N (stereo not drawn),26.8% (inactive),–
CCOC(=O)C1=C(c2ccccc2)NC(=O)NC1c1cc(OC)c(OC)cc1OC (stereo not drawn),4.34% (inactive),–
C=CCn1c(SCC(=O)Nc2ccc(NC(C)=O)cc2)nc2sc(C)c(C)c2c1=O,-19.7% (inactive),–
Cc1nc2ccccc2c2oc(C(=O)NCC3CCCO3)cc12 (stereo not drawn),2.28% (inactive),–
CC(=O)Nc1ccc(S(=O)(=O)N2CCC(C(=O)NC3CC3)CC2)cc1,5.93% (inactive),–
COc1ccccc1C1=CC(=O)C[C@H](c2ccc(F)cc2)C1,-28.2% (inactive),–
COC(=O)c1c(NC(=O)C(=O)N2CCCCC2)sc2c1CC(C)(C)OC2,-25.4% (inactive),–
CCS(=O)(=O)C1=NSC2=NC(=O)/C(=C\c3ccc(OS(=O)(=O)c4ccccc4)cc3)C(=N)N21,-13.3% (inactive),–
COc1ccc(/C=C/C(=O)c2ccc(OC)cc2O)cc1,34.8% (inactive),–
CC(CC(=O)Nc1ccc(F)cc1F)S(=O)(=O)c1ccc2c(c1)NC(=O)CO2 (stereo not drawn),3.89% (inactive),–
COc1ccc2c(c1)SC(C)CC2=O (stereo not drawn),10.2% (inactive),–
Cn1c(CNC(=O)c2ccco2)nnc1SCC(=O)N1CCN(c2ccccc2)CC1,12.7% (inactive),–
CCCCN(CC)C(=O)c1ccc2c(c1)OCO2,-5.43% (inactive),–
O=C(Nc1cccc(C(F)(F)F)c1)c1cnccn1,33.4% (inactive),–
O=S(=O)(/C=C/c1ccccc1)N1CCNCC1,-8.29% (inactive),–
CCCc1cc(=O)oc2c(C)c(O)c(CN3CCCCC3)cc12,–,1.65 µM (active)
CC1CN(C(=O)COC(=O)c2cccc(NS(=O)(=O)c3ccccc3)c2)CC(C)O1 (stereo not drawn),15% (inactive),–
N#CC1(NC(=O)COC(=O)Cc2n[nH]c(=O)c3ccccc23)CCCCC1,23.3% (inactive),–
CC(=O)Nc1ccc(NC(=O)C(NS(=O)(=O)c2ccc3c(c2)OCCO3)C(C)C)cc1 (stereo not drawn),-15.4% (inactive),–

SMILES,"activity change, negative = inhibition",Potency
CC(C)OC(=O)CN1C(=O)c2ccccc2C1=O,11.9% (inactive),–
Cc1ccc(NC(=O)C2CCCN(S(=O)(=O)c3c(C)noc3C)C2)c(C)c1 (stereo not drawn),-11.5% (inactive),–
CN(C(=O)COC(=O)Cn1cnc2c1c(=O)n(C)c(=O)n2C)C1(C#N)CCCCC1,22.8% (inactive),–
Cc1ccc(-c2noc(C3CCCN(C(=O)c4cccc(Cl)c4)C3)n2)o1 (stereo not drawn),100% (inactive),–
O=C(CCC1CCCC1)N=C1SC2CS(=O)(=O)CC2N1Cc1ccccc1 (stereo not drawn),-0.261% (inactive),–
COc1cc(C2C(C(=O)c3ccco3)=C(O)C(=O)N2c2cc(C)on2)ccc1OCc1ccccc1 (stereo not drawn),4.99% (inactive),–
CCN(C(=O)CSc1nnc(-c2ccncc2)o1)c1ccccc1,-1.9% (inactive),–
CCC(C)N(C(=O)Cn1nc(C)c([N+](=O)[O-])c1C)C1CCS(=O)(=O)C1 (stereo not drawn),5.42% (inactive),–
CC(C)OP(=O)(OC(C)C)C(Nc1ccccc1)c1cccc([N+](=O)[O-])c1 (stereo not drawn),0% (inactive),–
O=C(CNC(=O)c1ccc(Br)o1)Nc1ccccc1,5.96% (inactive),–
O=C(CN(c1cc(C(F)(F)F)ccc1Cl)S(=O)(=O)c1ccccc1)NCc1cccnc1,-14% (inactive),–
CCn1nccc1C(=O)Nc1ccc(S(=O)(=O)NC23CC4CC(CC(C4)C2)C3)cc1,–,6.57 µM (active)
CN(Cc1ccccc1Cl)C(=O)C1CCC(=O)N(CCc2cccc(F)c2)C1 (stereo not drawn),-19.1% (inactive),–
COc1ccc(NC(=O)Cn2ncn3c(cc4ccccc43)c2=O)c(OC)c1OC,–,10.4 µM (active)
CC(=O)N1c2ccc(S(=O)(=O)N(C)CC(=O)N(C)Cc3ccccc3)cc2CC1C (stereo not drawn),-3.71% (inactive),–
CCOc1ccc(NC(=O)CSc2nc3ccccc3c(=O)n2Cc2cccs2)cc1,0.231% (inactive),–
Cc1nnnn1/C(=C\c1ccccc1)C(=O)OCC(=O)N1CC2(C)CC1CC(C)(C)C2 (stereo not drawn),–,11.7 µM (active)
COc1cc(N2CCCC2)c(OC)cc1/C=C(/C#N)c1cccc(Br)c1,–,14.7 µM (active)
CC1CCN(C(=O)COC(=O)c2cc(=O)[nH]c3ccccc23)CC1,38.1% (inactive),–
CCCc1ccc(OCCNC(=O)c2ccccc2Br)cc1,-24.5% (inactive),–
O=C(NCc1ccco1)c1nc(-c2ccccc2)n(-c2ccccc2)n1,5.98% (inactive),–
NC(=O)CCN1CCN(S(=O)(=O)/C=C/c2ccccc2)CC1,6.14% (inactive),–
O=C(OCC(=O)N(CCc1ccccc1)Cc1ccccc1)c1ccccc1[N+](=O)[O-],33.7% (inactive),–
O=S(=O)(c1ccc(-c2ccno2)s1)N1CCCCC1,3.71% (inactive),–
CC(C)c1ccc(NC2CCCN(C(=O)c3ccncc3)C2)cc1 (stereo not drawn),–,5.86 µM (active)
O=C(c1cccc(S(=O)(=O)N2CCOCC2)c1)N1CCOCC1,3.35% (inactive),–

SMILES,"activity change, negative = inhibition",Potency
Cc1ccc(C(=O)N/C(=C\c2ccc(F)cc2)C(=O)NCCN2CCOCC2)cc1,17.7% (inactive),–
COc1ccc(CCNC(=O)CN2CCC(n3nnc4cc(F)ccc43)CC2)cc1OC,–,7.38 µM (active)
CCN1CCN(c2ccc(NC(=O)c3cnccn3)cc2)CC1,192% (inactive),–
CC(Sc1nnc(CNC(=O)c2ccccc2F)n1C)C(=O)Nc1nccs1 (stereo not drawn),5.18% (inactive),–
CCOC(=O)N1CCC(NC(=O)c2cnn3ccccc23)CC1,3.52% (inactive),–
COc1ccc(Cn2c(-c3ccc(Cl)cc3)c[n+]3ccccc23)cc1,–,0.522 µM (active)
COc1ccc(CNC(=O)C(NS(=O)(=O)c2cccc3nsnc23)C(C)C)cc1 (stereo not drawn),11.9% (inactive),–
O=C(NNS(=O)(=O)c1ccc([N+](=O)[O-])cc1)C1CCCCC1,2.73% (inactive),–
O=C(NC1CCN(Cc2ccccc2)CC1)c1ccccc1F,9.94% (inactive),–
CC(C)n1c(SCC(=O)Nc2ccccc2N2CCCCC2)nc2c1c(=O)n(C)c(=O)n2C,-8.49% (inactive),–
CCOc1cc(NC(=O)Nc2ccccc2)c(OCC)cc1NC(=O)CC,-1.2% (inactive),–
Nc1nc(-c2ccccc2)cc(-c2ccccc2)n1,35.2% (inactive),–
Cn1c(=O)n(C)c2cc(S(=O)(=O)N3CCCc4ccccc43)ccc21,-12.1% (inactive),–
COc1ccc(C(=O)Nc2ccc3nc(N4CCCCC4)cc(C)c3c2)cc1OC,–,3.7 µM (active)
Cn1c(SCc2ccc(F)cc2)nnc1-c1ccncc1,-20.5% (inactive),–
CC(C)OC(=O)CN1C(=O)C(=O)c2ccccc21,–,2.62 µM (active)
O=C(CCn1nnc2ccccc21)OCC(=O)c1ccc([N+](=O)[O-])cc1,15.2% (inactive),–
CCOC(=O)c1cc(=O)c2ccc(OCc3ccccc3)cc2o1,31.1% (inactive),–
Cc1ccc(S(=O)(=O)NC(=O)c2cccc(C)c2)cc1,9.68% (inactive),–
CCO[C@@H]1OC(C(=O)N2CCOCC2)=C[C@H](C)[C@H]1CCCO,12.4% (inactive),–
COCCN1CCn2c(nc3cc(NS(C)(=O)=O)ccc32)C1,30.5% (inactive),–
Cc1ccc(NS(=O)(=O)c2ccc3c(c2)oc(=O)n3C)c(C)c1,22% (inactive),–
C=CCNc1scc(-c2ccccc2)[n+]1CC=C,–,4.15 µM (active)
Cc1ccc(-c2csc(NC(=O)c3cccs3)n2)cc1,-29.7% (inactive),–
Cc1ccc(-c2noc(-c3ccccc3C(=O)NCC3CCCO3)n2)cc1 (stereo not drawn),55.2% (inactive),–
O=C(NCCc1ccccc1)C1CCC(Cn2c(=O)c3ccccc3n(Cc3cccnc3)c2=O)CC1 (stereo not drawn),–,11.7 µM (active)

SMILES,"activity change, negative = inhibition",Potency
Cc1cc(Br)ccc1NC(=O)c1sc2ncn(CC(=O)N3CCN(c4ccccn4)CC3)c(=O)c2c1C,-1.69% (inactive),–
O=C(Nc1ccc(Cl)c(Cl)c1)c1ccccc1NC(=O)C1CC=CCC1C(=O)O (stereo not drawn),5.71% (inactive),–
c1ccc(-c2noc(-c3cccs3)n2)nc1,209% (inactive),–
OC(CNCc1ccc2c(c1)OCO2)COc1ccccc1 (stereo not drawn),–,3.29 µM (active)
Cc1nc2sccn2c(=O)c1S(=O)(=O)NCCc1ccccc1,-2.59% (inactive),–
Cc1ccc(S(=O)(=O)N(C)CC(=O)NC2CCCC2)cc1,-26.8% (inactive),–
Cc1cc(-c2ccc(S(=O)(=O)N3CCN(c4cccc(C(F)(F)F)c4)CC3)s2)on1,-14.9% (inactive),–
CCc1ccc(C(=O)NN=C2CCCCCC2)s1,16.2% (inactive),–
Cc1cc(-c2nnc(SCC(=O)Nc3ccc(F)cc3)n2N)n[nH]1,-18.5% (inactive),–
Cc1ccc(NC(=O)CSc2nc(=O)n(CCN(C)C)c3c2CCCC3)c(C)c1,1.01% (inactive),–
CN(C)c1nc(=Nc2cccc(Cl)c2)ss1,–,1.04 µM (active)
Cc1cc(C)nc(S/C=C/C(=O)c2ccccc2)n1,0% (inactive),–
CCC(=O)Nc1ccc(S(=O)(=O)Nc2c(NC)c3ccccc3oc2=O)cc1,-19.6% (inactive),–
CCNC(=S)N(CCN(CC)CC)Cc1cc2cc3c(cc2[nH]c1=O)OCCO3,-16.8% (inactive),–
O=c1[nH]c(CSc2ccccc2)nc2c1oc1ccccc12,–,10.4 µM (active)
O=C(Nc1ccc(NC(=O)c2ccc3c(c2)OCO3)cc1)c1cccc(Cl)c1,-18.9% (inactive),–
COc1cc(CNc2ncn[nH]2)ccc1OCc1ccccc1C,17.2% (inactive),–
Cc1cc(N/N=C\c2ccc(Br)cc2)nc(-n2nc(C)cc2C)n1,–,1.04 µM (active)
O=C(Cc1ccc(Cl)cc1)NC(=S)Nc1ccccc1O,7.57% (inactive),–
COc1ccc(C2CC(c3cccs3)=NN2C(=O)CSc2nnc(N)s2)cc1OC (stereo not drawn),-32.9% (inactive),–
COc1ccc(NC(=O)CCNC(=O)Cn2ccc3ccccc3c2=O)c(OC)c1,3.33% (inactive),–
COC(=O)c1cc(NS(=O)(=O)c2ccc3c(c2)c(=O)n(C)c(=O)n3C)cc(C(=O)OC)c1,20.2% (inactive),–
COc1ccc(S(=O)(=O)N2CCN(C(C)C(=O)Nc3ccc(C(C)C)cc3)CC2)cc1 (stereo not drawn),–,10.4 µM (active)
COc1cc(-c2cc(C(=O)OCC(=O)Nc3ccc4c(c3)OCO4)c3ccccc3n2)cc(OC)c1OC,0.182% (inactive),–
CCn1c(SCC(=O)NNC(=O)c2ccc(OC)cc2)nnc1C(C)C,5.7% (inactive),–
